# Source: publication PMC7862700, “An all-to-all approach to the identification of sequence-specific readers for epigenetic DNA modifications on cytosine”
# Experiments:
# Assay in all cases: DAPPL (digital affinity profiling via proximity ligation, sequencing); 10 mM Tris-HCl pH 7.5, 50 mM NaCl, 1 mM DTT, 4% glycerol, room temperature, 30 min; GST-TFs on glutathione beads, 16-mer random dsDNA library, 0.1% formaldehyde crosslink after washing; high values mean tight binding
# Conditions in all cases: protein: recombinant; tags: N-terminal GST; dsDNA, one strand shown
# [1] = target: T1, SPIC (Homo sapiens, UniProt Q8N5J4 1-248)
# T1 sequence: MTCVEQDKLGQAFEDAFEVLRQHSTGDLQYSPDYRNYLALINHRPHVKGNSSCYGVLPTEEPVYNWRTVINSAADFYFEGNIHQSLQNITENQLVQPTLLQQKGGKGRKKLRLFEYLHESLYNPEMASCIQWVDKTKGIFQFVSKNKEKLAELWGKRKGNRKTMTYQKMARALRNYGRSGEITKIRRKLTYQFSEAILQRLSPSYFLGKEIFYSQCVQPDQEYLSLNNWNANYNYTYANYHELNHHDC
# In short: (§1)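 Binding signal is each hexamer's read frequency for a factor divided by its frequency in the tag-only sample. The factors were GST-fused human transcription factors from yeast, captured on glutathione beads, DNA-barcoded and pooled with that sample. Pools were incubated with 200 nmole of a random double-stranded 16-mer DNA library in Tris/NaCl/DTT/glycerol buffer at room temperature for 30 min, then washed, crosslinked with 0.1% formaldehyde, proximity-ligated with BsaI/T4 ligase (1 h, 37 °C), PCR-amplified and sequenced on an Illumina NextSeq500.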
# [2] = target: ELF4 (Homo sapiens, UniProt Q99607 1-663)
# In short: as §1
# [3] = target: T2, ELF3 (Homo sapiens, UniProt P78545 1-371)
# T2 sequence: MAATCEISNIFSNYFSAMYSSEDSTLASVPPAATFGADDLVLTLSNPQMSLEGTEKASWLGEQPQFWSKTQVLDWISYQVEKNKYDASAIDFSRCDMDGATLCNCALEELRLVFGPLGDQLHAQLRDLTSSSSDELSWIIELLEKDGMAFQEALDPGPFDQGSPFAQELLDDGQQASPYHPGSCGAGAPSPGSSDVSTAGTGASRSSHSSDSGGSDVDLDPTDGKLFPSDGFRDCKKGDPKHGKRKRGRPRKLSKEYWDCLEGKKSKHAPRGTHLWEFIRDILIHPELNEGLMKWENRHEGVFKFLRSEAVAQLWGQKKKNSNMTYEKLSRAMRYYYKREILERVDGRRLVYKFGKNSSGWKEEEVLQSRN
# In short: as §1
# [4] = target: CRX (Homo sapiens, UniProt O43186 1-299)
# In short: as §1
# [5] = target: ETV1 (Homo sapiens, UniProt P50549 1-477)
# In short: as §1
# [6] = target: T3, ELK4 (Homo sapiens, UniProt P28324-2 1-405)
# T3 sequence: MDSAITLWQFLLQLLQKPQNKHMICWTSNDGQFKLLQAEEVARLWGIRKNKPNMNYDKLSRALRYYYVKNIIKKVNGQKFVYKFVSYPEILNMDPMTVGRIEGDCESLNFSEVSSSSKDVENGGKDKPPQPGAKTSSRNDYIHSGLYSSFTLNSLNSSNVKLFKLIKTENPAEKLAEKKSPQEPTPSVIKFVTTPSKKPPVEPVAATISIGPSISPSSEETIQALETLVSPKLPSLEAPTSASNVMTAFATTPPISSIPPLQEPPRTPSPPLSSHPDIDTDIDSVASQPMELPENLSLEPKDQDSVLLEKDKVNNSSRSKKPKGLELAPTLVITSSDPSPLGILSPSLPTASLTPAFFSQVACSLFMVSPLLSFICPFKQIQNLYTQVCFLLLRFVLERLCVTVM
# In short: as §1
# [7] = target: T4, ELK1 (Homo sapiens, UniProt P19419 1-428)
# T4 sequence: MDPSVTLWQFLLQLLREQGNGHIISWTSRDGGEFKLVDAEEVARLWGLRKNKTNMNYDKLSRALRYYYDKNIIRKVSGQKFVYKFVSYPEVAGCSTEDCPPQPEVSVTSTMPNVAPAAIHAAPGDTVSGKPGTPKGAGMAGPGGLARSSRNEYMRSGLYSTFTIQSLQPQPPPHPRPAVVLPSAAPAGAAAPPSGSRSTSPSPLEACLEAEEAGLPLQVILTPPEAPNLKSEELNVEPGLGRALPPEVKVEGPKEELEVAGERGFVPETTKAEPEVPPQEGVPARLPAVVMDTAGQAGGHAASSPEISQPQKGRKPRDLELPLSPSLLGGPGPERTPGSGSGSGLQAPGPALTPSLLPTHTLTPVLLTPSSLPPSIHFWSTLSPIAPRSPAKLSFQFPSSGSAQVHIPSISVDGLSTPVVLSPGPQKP
# In short: as §1
# [8] = target: ELF1 (Homo sapiens, UniProt P32519 1-619)
# In short: as §1
# [9] = target: T5, EHF (Homo sapiens, UniProt Q9NZC4 1-300)
# T5 sequence: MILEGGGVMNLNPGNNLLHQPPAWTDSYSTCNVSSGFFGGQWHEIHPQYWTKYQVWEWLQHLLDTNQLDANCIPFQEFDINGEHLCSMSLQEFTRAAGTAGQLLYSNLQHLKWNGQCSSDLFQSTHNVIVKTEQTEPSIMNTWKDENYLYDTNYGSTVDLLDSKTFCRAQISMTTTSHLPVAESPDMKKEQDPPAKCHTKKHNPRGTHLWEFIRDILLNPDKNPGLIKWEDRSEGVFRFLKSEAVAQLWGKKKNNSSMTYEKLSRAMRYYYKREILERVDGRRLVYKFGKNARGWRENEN
# In short: as §1
# [10] = target: T6, ETV2 (Homo sapiens, UniProt O00321 1-342)
# T6 sequence: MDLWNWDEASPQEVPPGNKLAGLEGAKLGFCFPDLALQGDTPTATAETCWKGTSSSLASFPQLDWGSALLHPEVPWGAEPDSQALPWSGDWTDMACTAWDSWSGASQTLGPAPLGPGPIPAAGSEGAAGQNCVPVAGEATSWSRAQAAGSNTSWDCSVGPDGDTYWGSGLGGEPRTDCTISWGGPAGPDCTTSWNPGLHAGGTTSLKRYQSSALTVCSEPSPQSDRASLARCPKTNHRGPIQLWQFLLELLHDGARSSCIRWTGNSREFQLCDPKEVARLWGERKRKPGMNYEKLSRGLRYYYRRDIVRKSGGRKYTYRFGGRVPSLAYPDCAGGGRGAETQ
# In short: as §1
# [11] = target: T7, ERF (Homo sapiens, UniProt P50548 1-548)
# T7 sequence: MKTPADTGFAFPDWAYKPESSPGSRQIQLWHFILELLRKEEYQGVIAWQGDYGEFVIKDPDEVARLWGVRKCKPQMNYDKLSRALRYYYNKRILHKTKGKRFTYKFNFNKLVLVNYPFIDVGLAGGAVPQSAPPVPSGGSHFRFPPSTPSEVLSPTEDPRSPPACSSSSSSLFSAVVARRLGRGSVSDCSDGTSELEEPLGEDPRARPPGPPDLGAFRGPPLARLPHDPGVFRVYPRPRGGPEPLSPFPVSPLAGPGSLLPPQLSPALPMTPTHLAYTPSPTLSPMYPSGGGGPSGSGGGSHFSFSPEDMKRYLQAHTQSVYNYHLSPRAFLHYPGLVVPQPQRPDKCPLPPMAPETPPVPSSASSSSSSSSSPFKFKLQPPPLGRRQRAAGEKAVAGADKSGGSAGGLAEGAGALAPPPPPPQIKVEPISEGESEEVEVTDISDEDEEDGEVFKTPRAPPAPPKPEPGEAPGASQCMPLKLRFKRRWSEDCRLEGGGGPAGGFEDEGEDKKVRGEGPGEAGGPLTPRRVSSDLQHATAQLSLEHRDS
# In short: as §1
# [12] = target: T8, SPDEF (Homo sapiens, UniProt O95238 1-335)
# T8 sequence: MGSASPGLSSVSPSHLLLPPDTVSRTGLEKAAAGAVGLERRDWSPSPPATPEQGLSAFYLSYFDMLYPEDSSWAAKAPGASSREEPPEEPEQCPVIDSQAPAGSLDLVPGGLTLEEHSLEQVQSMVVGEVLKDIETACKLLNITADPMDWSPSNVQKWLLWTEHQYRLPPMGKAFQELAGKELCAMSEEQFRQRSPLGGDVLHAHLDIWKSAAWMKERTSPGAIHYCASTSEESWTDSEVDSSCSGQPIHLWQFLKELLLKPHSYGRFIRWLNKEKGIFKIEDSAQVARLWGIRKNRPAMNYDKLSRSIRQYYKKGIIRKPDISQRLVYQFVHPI
# In short: as §1
# [13] = target: T9, ELF5 (Homo sapiens, UniProt Q9UKW6-2 1-255)
# T9 sequence: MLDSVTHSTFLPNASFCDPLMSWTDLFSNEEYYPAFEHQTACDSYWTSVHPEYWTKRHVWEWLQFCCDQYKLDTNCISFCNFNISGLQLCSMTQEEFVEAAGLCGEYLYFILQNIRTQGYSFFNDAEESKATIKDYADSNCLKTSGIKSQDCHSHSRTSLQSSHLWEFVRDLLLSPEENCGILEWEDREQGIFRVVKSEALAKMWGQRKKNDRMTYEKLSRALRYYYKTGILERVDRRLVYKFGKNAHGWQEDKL
# In short: as §1
# [14] = target: SPI1 (Homo sapiens, UniProt P17947 1-270)
# In short: as §1
# [15] = target: T10, ELK3 (Homo sapiens, UniProt P41970 1-407)
# T10 sequence: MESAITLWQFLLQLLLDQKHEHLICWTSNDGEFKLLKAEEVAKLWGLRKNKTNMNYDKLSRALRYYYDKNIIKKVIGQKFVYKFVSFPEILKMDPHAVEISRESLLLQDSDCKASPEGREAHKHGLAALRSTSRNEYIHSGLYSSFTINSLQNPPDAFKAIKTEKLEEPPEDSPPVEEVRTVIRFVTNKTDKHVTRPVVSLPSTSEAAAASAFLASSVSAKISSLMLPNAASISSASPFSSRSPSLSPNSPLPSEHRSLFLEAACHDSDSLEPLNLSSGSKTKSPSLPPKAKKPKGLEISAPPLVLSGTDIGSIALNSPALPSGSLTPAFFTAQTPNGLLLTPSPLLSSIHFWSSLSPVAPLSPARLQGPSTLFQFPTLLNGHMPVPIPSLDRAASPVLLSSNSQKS
# In short: as §1
# [16] = target: T11, ETV3L (Homo sapiens, UniProt Q6ZN32 1-361)
# T11 sequence: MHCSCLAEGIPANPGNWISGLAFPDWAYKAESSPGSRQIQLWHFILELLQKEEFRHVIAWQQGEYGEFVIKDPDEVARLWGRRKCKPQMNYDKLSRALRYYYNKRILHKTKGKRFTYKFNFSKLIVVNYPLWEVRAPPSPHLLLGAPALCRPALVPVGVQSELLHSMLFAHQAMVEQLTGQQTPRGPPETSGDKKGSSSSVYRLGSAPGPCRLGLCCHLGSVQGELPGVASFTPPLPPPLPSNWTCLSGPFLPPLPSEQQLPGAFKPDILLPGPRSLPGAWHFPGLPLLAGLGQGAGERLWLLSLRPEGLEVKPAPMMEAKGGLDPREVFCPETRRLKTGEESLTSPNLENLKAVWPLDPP
# In short: as §1
# [17] = target: ETV6 (Homo sapiens, UniProt P41212 1-452)
# In short: as §1
# Chain of ETV1 (P50549 whole entry): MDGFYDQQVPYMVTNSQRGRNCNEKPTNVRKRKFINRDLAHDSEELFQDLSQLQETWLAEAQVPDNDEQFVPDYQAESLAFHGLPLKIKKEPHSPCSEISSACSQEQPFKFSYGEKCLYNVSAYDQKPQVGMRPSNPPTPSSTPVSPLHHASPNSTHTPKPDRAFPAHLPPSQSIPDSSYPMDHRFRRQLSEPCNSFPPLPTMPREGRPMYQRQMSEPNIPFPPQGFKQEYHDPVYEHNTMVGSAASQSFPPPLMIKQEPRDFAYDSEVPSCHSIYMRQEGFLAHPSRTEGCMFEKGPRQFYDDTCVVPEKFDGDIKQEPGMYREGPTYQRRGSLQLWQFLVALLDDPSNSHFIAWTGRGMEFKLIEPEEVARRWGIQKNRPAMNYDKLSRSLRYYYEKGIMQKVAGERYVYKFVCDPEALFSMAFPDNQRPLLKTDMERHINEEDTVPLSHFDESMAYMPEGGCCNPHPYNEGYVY
# Chain of ELF4 (Q99607 whole entry): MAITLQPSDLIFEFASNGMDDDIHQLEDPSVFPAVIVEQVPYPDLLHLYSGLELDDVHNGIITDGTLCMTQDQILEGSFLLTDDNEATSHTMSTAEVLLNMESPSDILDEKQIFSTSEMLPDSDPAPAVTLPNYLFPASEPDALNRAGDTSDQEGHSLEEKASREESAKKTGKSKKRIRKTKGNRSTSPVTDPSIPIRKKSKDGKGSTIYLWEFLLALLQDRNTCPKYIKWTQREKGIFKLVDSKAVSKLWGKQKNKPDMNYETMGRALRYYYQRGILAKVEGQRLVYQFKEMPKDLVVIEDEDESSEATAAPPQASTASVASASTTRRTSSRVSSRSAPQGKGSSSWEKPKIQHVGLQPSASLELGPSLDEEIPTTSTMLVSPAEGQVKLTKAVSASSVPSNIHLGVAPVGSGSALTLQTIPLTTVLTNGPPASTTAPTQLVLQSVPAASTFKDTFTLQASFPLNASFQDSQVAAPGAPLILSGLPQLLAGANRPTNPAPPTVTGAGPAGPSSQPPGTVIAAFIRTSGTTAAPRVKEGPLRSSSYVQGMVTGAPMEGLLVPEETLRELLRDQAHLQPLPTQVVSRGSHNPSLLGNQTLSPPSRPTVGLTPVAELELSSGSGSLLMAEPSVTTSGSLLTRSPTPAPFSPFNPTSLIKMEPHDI
# Chain of ELF1 (P32519 whole entry): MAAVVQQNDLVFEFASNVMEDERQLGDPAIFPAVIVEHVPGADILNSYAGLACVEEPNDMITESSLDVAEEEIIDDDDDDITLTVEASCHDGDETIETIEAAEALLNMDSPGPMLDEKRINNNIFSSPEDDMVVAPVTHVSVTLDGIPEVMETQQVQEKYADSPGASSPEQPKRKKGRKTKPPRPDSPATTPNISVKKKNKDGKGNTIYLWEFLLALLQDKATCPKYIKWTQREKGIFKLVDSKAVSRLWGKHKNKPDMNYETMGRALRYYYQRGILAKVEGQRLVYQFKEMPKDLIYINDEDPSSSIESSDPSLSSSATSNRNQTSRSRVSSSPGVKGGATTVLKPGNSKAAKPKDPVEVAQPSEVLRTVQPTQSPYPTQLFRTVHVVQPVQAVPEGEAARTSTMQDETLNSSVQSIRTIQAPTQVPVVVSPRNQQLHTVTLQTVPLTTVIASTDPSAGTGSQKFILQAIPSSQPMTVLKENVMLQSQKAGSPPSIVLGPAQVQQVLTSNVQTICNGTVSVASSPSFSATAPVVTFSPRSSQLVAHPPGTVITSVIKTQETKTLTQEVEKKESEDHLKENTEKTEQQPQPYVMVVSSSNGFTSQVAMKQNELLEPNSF
# Chain of ETV6 (P41212 whole entry): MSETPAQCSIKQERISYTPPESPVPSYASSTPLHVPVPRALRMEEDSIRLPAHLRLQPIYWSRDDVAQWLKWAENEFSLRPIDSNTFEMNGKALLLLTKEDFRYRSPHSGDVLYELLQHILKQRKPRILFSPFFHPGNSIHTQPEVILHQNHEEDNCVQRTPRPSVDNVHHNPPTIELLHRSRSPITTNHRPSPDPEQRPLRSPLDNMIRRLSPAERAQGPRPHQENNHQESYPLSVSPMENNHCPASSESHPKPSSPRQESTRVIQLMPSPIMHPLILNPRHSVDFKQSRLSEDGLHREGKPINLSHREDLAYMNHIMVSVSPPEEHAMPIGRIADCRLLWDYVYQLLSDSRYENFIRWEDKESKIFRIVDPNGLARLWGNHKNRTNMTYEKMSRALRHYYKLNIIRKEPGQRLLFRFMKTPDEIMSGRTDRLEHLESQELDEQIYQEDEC
# Chain of CRX (O43186 whole entry): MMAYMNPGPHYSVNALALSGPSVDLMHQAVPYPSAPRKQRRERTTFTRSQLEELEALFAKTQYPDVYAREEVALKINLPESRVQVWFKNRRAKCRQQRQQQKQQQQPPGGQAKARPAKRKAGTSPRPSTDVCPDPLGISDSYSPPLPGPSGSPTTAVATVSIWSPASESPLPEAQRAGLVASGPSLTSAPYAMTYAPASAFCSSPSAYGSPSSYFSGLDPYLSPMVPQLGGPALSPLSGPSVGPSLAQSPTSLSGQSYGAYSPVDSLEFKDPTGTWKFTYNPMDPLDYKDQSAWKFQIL
sequence,measurement,setting,value
CTAAGG,binding signal,[1],"1.06 fold enrichment (6-mer frequency, TF over GST control)"
same,binding signal,[2],"1.02 fold enrichment (6-mer frequency, TF over GST control)"
same,binding signal,[3],"1.02 fold enrichment (6-mer frequency, TF over GST control)"
same,binding signal,[4],"1.12 fold enrichment (6-mer frequency, TF over GST control)"
same,binding signal,[5],"1.01 fold enrichment (6-mer frequency, TF over GST control)"
GTTGTC,binding signal,[1],"1.1 fold enrichment (6-mer frequency, TF over GST control)"
same,binding signal,[6],"1.02 fold enrichment (6-mer frequency, TF over GST control)"
AGACTC,binding signal,[1],"1.06 fold enrichment (6-mer frequency, TF over GST control)"
ATCACG,binding signal,[7],"1.04 fold enrichment (6-mer frequency, TF over GST control)"
same,binding signal,[8],"1.03 fold enrichment (6-mer frequency, TF over GST control)"
same,binding signal,[9],"1.08 fold enrichment (6-mer frequency, TF over GST control)"
same,binding signal,[1],"1.04 fold enrichment (6-mer frequency, TF over GST control)"
same,binding signal,[6],"1 fold enrichment (6-mer frequency, TF over GST control)"
same,binding signal,[10],"1.07 fold enrichment (6-mer frequency, TF over GST control)"
same,binding signal,[3],"1.01 fold enrichment (6-mer frequency, TF over GST control)"
same,binding signal,[5],"1.02 fold enrichment (6-mer frequency, TF over GST control)"
same,binding signal,[11],"1.07 fold enrichment (6-mer frequency, TF over GST control)"
same,binding signal,[12],"1.07 fold enrichment (6-mer frequency, TF over GST control)"
same,binding signal,[13],"1.02 fold enrichment (6-mer frequency, TF over GST control)"
CTAGGG,binding signal,[1],"1.07 fold enrichment (6-mer frequency, TF over GST control)"
ACATGA,binding signal,[7],"1.01 fold enrichment (6-mer frequency, TF over GST control)"
same,binding signal,[14],"1.01 fold enrichment (6-mer frequency, TF over GST control)"
same,binding signal,[15],"1.07 fold enrichment (6-mer frequency, TF over GST control)"
same,binding signal,[1],"1.02 fold enrichment (6-mer frequency, TF over GST control)"
same,binding signal,[2],"1.04 fold enrichment (6-mer frequency, TF over GST control)"
same,binding signal,[3],"1.03 fold enrichment (6-mer frequency, TF over GST control)"
CACGGC,binding signal,[8],"1.04 fold enrichment (6-mer frequency, TF over GST control)"
same,binding signal,[14],"1.01 fold enrichment (6-mer frequency, TF over GST control)"
same,binding signal,[1],"1.03 fold enrichment (6-mer frequency, TF over GST control)"
same,binding signal,[5],"1 fold enrichment (6-mer frequency, TF over GST control)"
same,binding signal,[16],"1.07 fold enrichment (6-mer frequency, TF over GST control)"
same,binding signal,[12],"1.03 fold enrichment (6-mer frequency, TF over GST control)"
same,binding signal,[17],"1.05 fold enrichment (6-mer frequency, TF over GST control)"
